The values that follow come from PubChem BioAssay AID504832 (National Center for Advancing Translational Sciences (NCATS), 2011).

Out of some 310,000 compounds screened, about 18,000 (5.8%) were called active. Roughly 22% stayed inconclusive and do not appear here. What follows is part of a selection rich in actives, with near analogues and random picks from the rest. A call without a number means that no potency is given here. Unmarked numbers belong to inactive results. The call rests on the fitted dose curve; in most records, active means well fitted inhibition curve with a large enough effect; inconclusive means small, poorly fitted or top-dose-only effect, or another doubt; inactive means no such curve, though single readings can be large or run the other way.
Potency means the concentration at half of the fitted maximal effect.

The nature of the assay: Primary qHTS for delayed death inhibitors of the malarial parasite plastid, 48 hour incubation. Particulars: P. falciparum luciferase growth in erythrocytes; series mostly up to 28.7 µM. Put shortly: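 Erythrocytes infected with P. falciparum carrying an integrated firefly luciferase reporter (2% hematocrit, 0.1% parasitemia final) were exposed to compounds in RPMI 1640 with 0.5% Albumax at 37 C, 5% CO2. Growth inhibition was scored as reduced luminescence.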
`COc1ccc(S(=O)(=O)N2CCN(C)CC2)c(C)c1`: the Potency entry is “inactive”.

`CC#CC[N+](C)(C)CCCCCC`: the Potency was 10.4 µM (active).

Regarding `CC(C)CC(=O)NC(=S)NNC(=O)c1cccc([N+](=O)[O-])c1`, the Potency is 14.7 µM (active).

Turning to `c1ccc2c(c1)CCc1snnc1-2`, the Potency result was “inactive”.

On to `COc1ccccc1CC(=O)NCCc1c[nH]c2ccccc12`, for which the Potency result is “inactive”.

For the compound `COc1ccc(C(=O)Nc2sc(C)c(C)c2CN2CCOCC2)cc1`, the Potency result was “inactive”.

For the compound `Clc1ccc(C2[C@H]3CN(CC4CCCCC4)[C@H](c4ccccc4)C34CC2(c2cccnc2)C4)cn1` (stereo not given in full), the Potency is 3.7 µM (active).

As to `Cc1ccnc(NC(=O)CCNS(=O)(=O)c2ccc(C)c(C)c2)c1`, the Potency result was “inactive”.

`Cc1cc(S(=O)(=O)NCC(C)C)ccc1OCC(=O)NC1CC1`: the Potency result is “inactive”.

For the compound `O=C(NCc1ccco1)c1ccc([N+](=O)[O-])cc1Cl`, the Potency result is “inactive”.

As for `COCCNC(=O)c1onc(CSc2cccc(C)c2)c1C(=O)O`, the Potency result was “inactive”.

As for `CC(NCc1cccs1)C(=O)Nc1cc(Cl)cc(Cl)c1` (stereo not given), the Potency result is “inactive”.

Take `Cc1ccc(S(=O)(=O)N2CCN(C(=O)COC(=O)c3c(C)cc(C)cc3C)CC2)c(C)c1`: the Potency is 14.7 µM (active).

Take `O=C(/C=C/Nc1ccccc1OC(F)(F)F)C(F)(F)F`: the Potency result is “inactive”.

For the compound `CCN(CC)S(=O)(=O)c1cc(C(=O)Nc2cc(S(=O)(=O)N3CCOCC3)ccc2N2CCCC2)ccc1F`, the Potency was 7.38 µM (active).

Turning to `Cc1n[nH]c(=O)c2c1nnn2Cc1ccc(F)cc1`, the Potency entry is “inactive”.

For the compound `COc1ccc(/C=C/C2=CC(C)(C)NC(=S)N2)c(OC)c1`, the Potency is 10.4 µM (active).

As for `O=C(COc1ccc(Cl)cc1)NC(=S)Nc1ccccc1N1CCOCC1`, the Potency entry was “inactive”.

Regarding `Nc1nc(SCC(=O)Nc2cc(C(F)(F)F)ccc2Cl)[nH]c(=O)c1NC(=O)c1ccco1`, the Potency result was “inactive”.

In the case of `CCN(CC)CCOc1ccc2c(c1)C(=NNC(=O)c1ccccn1)c1cc(OCCN(CC)CC)ccc1-2`, the Potency was 0.37 µM (active).

As for `COc1cccc(OCc2cc(C(=O)N3CCN(C(=O)c4ccco4)CC3)no2)c1`, the Potency entry is “inactive”.

For `CCOC(=O)c1ccc(NC(=O)C2CC(=O)N(c3ccc4c(c3)OCCO4)C2)cc1` (stereo not given), the Potency entry is “inactive”.

Turning to `COC(=O)c1c(NC(=O)C2CC(C)=C(C)CC2C(=O)O)sc2c1CCCCC2` (stereo not given), the Potency entry is “inactive”.

As to `COc1cccc(NC(=O)c2cc(S(=O)(=O)N3CCc4ccccc43)cn2C)c1`, the Potency result was “inactive”.

On to `O=C(Nc1ccc(NC(=O)c2ccco2)c(Cl)c1)c1cccc([N+](=O)[O-])c1`, for which the Potency was 10.4 µM (active).

As to `COc1ccc(C)cc1NC(=O)CSc1ccc(Cl)cc1`, the Potency result was “inactive”.

As to `O=[N+]([O-])c1ccc(NC(=S)N2CCN(c3ccccn3)CC2)cc1`, the Potency result was “inactive”.

Take `CCN(CCn1cccn1)Cc1cn[nH]c1-c1ccc(OC)cc1F`: the Potency entry is “inactive”.

For `CCN1CCN(c2ccc(S(=O)(=O)N3CCCCC3)cc2NC(=O)Cc2c(Cl)cccc2Cl)CC1`, the Potency entry was “inactive”.

For `CCCCNC(=O)N(O)C1N(/N=C/c2ccc(N(C)C)cc2)C(=S)SC1(C)C` (stereo not given), the activity change, negative = inhibition is -2.29% [at 0.00184 µM].

As to `COc1ccc(-c2ccc3nnc(SCC(=O)Nc4ccc(NC(C)=O)cc4)n3n2)cc1`, the Potency entry is “inactive”.

Turning to `CCOC(=O)C1CCN(C(=O)COC(=O)C2CCN(S(=O)(=O)c3ccc4c(c3)OCCO4)CC2)CC1`, the Potency was 13.1 µM (active).

Take `Cc1ccc(C(=O)NCC(=O)O)cc1S(=O)(=O)N1CCCCC1`: the Potency result was “inactive”.

As for `CC(=O)Nc1ccc(NC(=O)CSc2nnc(C3CC3)n2-c2ccccc2)cc1`, the Potency result is “inactive”.

As for `O=C(COc1ccccc1)Nc1cc2c3c(c1)CC(=O)N3CCC2`, the Potency result is “inactive”.

`Cc1ccc(-c2cc(C(=O)NCc3cn(C)nc3C)c3cc(Br)ccc3n2)cc1`: the Potency is 2.94 µM (active).

In the case of `CC1(c2ccc(Cl)cc2Cl)NC(=O)N(CC(=O)Nc2cccnc2Cl)C1=O` (stereo not given), the Potency result was “inactive”.

Regarding `Cc1ccc(F)cc1S(=O)(=O)Nc1cccc(C(=O)N2CCCC(C(N)=O)C2)c1` (stereo not given), the Potency result is “inactive”.

On to `O=C(CN1C(=O)c2ccccc2S1(=O)=O)NC1CCCCC1`, for which the Potency result is “inactive”.

For the compound `COc1ccccc1NC(=O)Nc1nnc(Cc2ccc(F)cc2)s1`, the Potency entry is “inactive”.

`COC(=O)C[n+]1cccc2ccccc21`: the Potency entry is “inactive”.

Take `CNC(=O)c1sc(NCc2ccccc2OC)nc1C`: the Potency result was “inactive”.

Regarding `COc1ccc(/C(C)=N\NC(=O)c2ccc(-c3ccccc3)cc2)c(F)c1`, the Potency result is “inactive”.

Consider `CC(C)NC(=O)COCc1cc(-c2ccc3c(c2)OCO3)on1`, for which the Potency result was “inactive”.

In the case of `CCOC(=O)c1c(C)[nH]c(C)c1S(=O)(=O)NCCCc1ccco1`, the Potency entry is “inactive”.

On to `Cc1ccc2nc(-c3ccccn3)cc(C(=O)Nc3ccc4c(c3)OCO4)c2c1`, for which the Potency entry is “inactive”.

For `CSCCC(NC(=O)c1ccc(Cl)cc1Cl)C(=O)NNC(=O)c1csc(N2CCOCC2)n1` (stereo not given), the Potency entry is “inactive”.

As to `O=C1c2oc3ccc(Br)cc3c(=O)c2C(c2cccc(F)c2)N1CCO` (stereo not given), the Potency entry is “inactive”.

In the case of `CC(/C=C/c1ccccc1)=N\NC(=O)C1CC1(C)c1ccccc1` (stereo not given), the Potency was 11.7 µM (active).

Consider `CCOc1ccc(NC(=O)CCC(=O)n2nc(C)cc2C)cc1`, for which the Potency result was “inactive”.

Regarding `O=C(COC(=O)Cc1ccc(F)cc1)Nc1cc(S(=O)(=O)N2CCOCC2)ccc1N1CCCC1`, the Potency result is “inactive”.

`CC(C)C(=O)NC(NC(=S)NC1CCS(=O)(=O)C1)C(Cl)(Cl)Cl` (stereo not given): the Potency is 7.38 µM (active).

As to `COc1ccc(CN2CCN(C(=O)c3cc(C4CC4)nn3-c3ccccc3)CC2)cc1F`, the Potency is 8.28 µM (active).

Consider `O=C(COc1coc(CN2CCN(c3ccccc3)CC2)cc1=O)N1CCc2ccccc21`, for which the Potency result is “inactive”.

Consider `CC1CCCCC1NC(=O)COC(=O)Cc1ccc(Cl)cc1` (stereo not given), for which the Potency entry is “inactive”.

On to `Cc1ccc(S(=O)(=O)N(C)C)cc1NC(=O)C(C)OC(=O)c1ccc2ccccc2n1` (stereo not given), for which the Potency entry was “inactive”.

As for `CCOC(=O)c1c(C)[nH]c(C(=O)OCC(=O)c2ccc(OC)cc2OC)c1C`, the Potency result is “inactive”.

Consider `Cc1cc(C)nc(N/N=C/c2c(CO)cnc(C)c2O)n1`, for which the Potency is 10.4 µM (active).

Take `Cc1ccc(C(=O)OCC(=O)NCc2cc(C)c(O)c(C)c2)cc1S(=O)(=O)N1CCCCC1`: the Potency is 8.28 µM (active).

On to `N/C(=N\OC(=O)/C=C/c1ccccc1)c1ccc(Br)cc1`, for which the Potency result was “inactive”.

In the case of `COc1cc(OC)cc(C(=O)Nc2nnc(SCC(=O)NCC3CCCO3)s2)c1` (stereo not given), the Potency entry was “inactive”.

With `C/C(=N\N=C(N)N)c1ccc(Cl)cc1`, the Potency was 6.57 µM (active).

For the compound `CN(C)CCNc1ccc(-c2n[nH]c(=O)c3ccccc23)cc1[N+](=O)[O-]`, the Potency result is “inactive”.

Regarding `Cc1ccc(N(CC(=O)Nc2cc(C)cc(C)c2)S(=O)(=O)c2cccc3nonc23)cc1`, the Potency result is “inactive”.

On to `CC(=O)Nc1ccc(NC(=O)CSc2nnnn2-c2ccccc2F)cc1`, for which the Potency entry was “inactive”.

For the compound `CC[C@@H]1Cc2cc(O)ccc2C2=C1c1ccc(O)cc1C[C@H]2CC`, the Potency is 11.7 µM (active).

Take `Cn1nc(C(F)(F)F)c2cc(C(=O)N3CCOCC3)sc21`: the Potency entry is “inactive”.

As to `CCCCOC(=O)Cn1c(=N)n(CCN(CC)CC)c2ccccc21`, the Potency entry is “inactive”.

Consider `CCc1ccc(NC(=O)CS(=O)CC(=O)N2CCN(c3ccccc3F)CC2)cc1` (stereo not given), for which the Potency result was “inactive”.

Regarding `O=C(OCC(=O)N1CCCC1=O)c1cc(S(=O)(=O)N2CCOCC2)ccc1Cl`, the Potency entry was “inactive”.

For `COC(=O)c1cc(C(=O)CSc2nc(C)cc(C)n2)ccc1O`, the Potency result was “inactive”.

As to `Cc1ccc(C(=O)NNC(=O)C(C)Oc2ccc3ccccc3c2)o1` (stereo not given), the Potency entry was “inactive”.

For the compound `CCc1noc(C)c1C(=O)NNC(=O)c1ccc(F)cc1`, the Potency result is “inactive”.

As to `O=C(c1ccccc1-c1ccccc1)N1CCOCC1`, the Potency result was “inactive”.

For the compound `CCCN1C(=O)C(Cc2nc3ccccc3c(=O)n2-c2ccccc2)c2cc(C)ccc21` (stereo not given), the Potency was 13.1 µM (active).

With `COc1ccc(-c2noc(CCCC(=O)NC3CCCC3)n2)cc1OC`, the Potency result is “inactive”.

As to `CCc1ccccc1NC(=O)c1ccc2snnc2c1`, the Potency result was “inactive”.

In the case of `CC(C)NC(=O)N1CCN(c2ccncc2S(=O)(=O)N2CCCCC2)CC1`, the Potency entry is “inactive”.

On to `O=C(NC1CCC(O)CC1)c1ccccc1OCc1ccc(F)cc1` (stereo not given), for which the Potency entry was “inactive”.

Turning to `Clc1ccc(CN2CCCCCC2)cc1Cl`, the Potency entry is “inactive”.

As for `CCC(C(=O)N1CCN(S(=O)(=O)c2sc(C(=O)O)c(C)c2C(=O)O)CC1)c1ccccc1` (stereo not given), the Potency entry was “inactive”.

Regarding `COc1ccc(CNC(=O)CN(C(=O)c2csnn2)c2cnc3ccccc3c2)cc1`, the Potency result was “inactive”.

Take `c1ccc2sc(N3CCNCC3)nc2c1`: the Potency entry is “inactive”.

`Cc1nonc1NC(=O)c1ccccc1Br`: the Potency result was “inactive”.

Consider `COc1ccc(C(=O)NC2CCN(C(=S)Nc3ccccc3)CC2)cc1`, for which the Potency entry was “inactive”.

For `S=C(Nc1ccc(Br)cc1)NC1CCN(Cc2ccccc2)CC1`, the Potency is 11.7 µM (active).

For the compound `O=C(NCC(c1cccs1)N1CCOCC1)c1cc(Cl)ccc1[N+](=O)[O-]` (stereo not given), the Potency result was “inactive”.

As for `CCN(CC)CCC(c1cc(OC)c(OC)c(OC)c1)c1c(OC)cc(OC)c2c(-c3ccccc3)cc(=O)oc12` (stereo not given), the Potency was 3.29 µM (active).

Regarding `Cc1ccsc1C(=O)NC1CCCCC1C` (stereo not given), the Potency result was “inactive”.

For the compound `Cc1ccc2occ(/C=N/NC(=O)c3ccccc3C)c(=O)c2c1`, the Potency entry is “inactive”.

For the compound `Cc1ccc(NS(=O)(=O)c2cc3c(cc2C)NC(=O)CO3)cc1`, the Potency result was “inactive”.

On to `COc1ccc(C2C(C(C)=O)=C(O)C(=O)N2Cc2cccnc2)cc1` (stereo not given), for which the Potency entry was “inactive”.

As to `COc1ccc(C(=O)OCC(=O)N2CC(=O)Nc3ccccc32)cc1Br`, the Potency result was “inactive”.

For the compound `CC(C)(C)OC(=O)Nc1ccc([C@@H](NC(=O)OC(C)(C)C)C(=O)OC(C)(C)C)cc1`, the Potency is 2.08 µM (active).

As for `COc1ccccc1N1CCN(C(=O)c2ccc(NC3=NC4CS(=O)(=O)CC4S3)cc2)CC1` (stereo not given), the Potency entry is “inactive”.

For `O=C(CN1CCOCC1)Nc1ccccc1`, the Potency result was “inactive”.

For the compound `O=C(CSc1nnc2c(n1)[nH]c1ccccc12)NC1CCCCC1`, the Potency entry was “inactive”.

For the compound `COc1ccc(OC)c(C2N(c3ccccn3)C(=O)C3CCCN32)c1` (stereo not given), the Potency result is “inactive”.

With `COc1ccc(Cl)cc1NC(=O)CCN1CCOCC1`, the Potency result is “inactive”.

Take `COc1ccc(NC(=O)CCC(=O)Nc2cc(OC)c(NC(=O)c3ccco3)cc2OC)c(OC)c1`: the Potency result was “inactive”.

In the case of `O=C(O)CN1CCN(C(c2ccccc2)c2ccccc2)CC1`, the Potency entry is “inactive”.

Turning to `O=C(N[C@@H](Cc1ccccc1)C(=O)OCc1ccccc1)c1nc[nH]c1C(=O)N[C@@H](Cc1ccccc1)C(=O)OCc1ccccc1`, the Potency entry was “inactive”.

On to `CCc1ccc(C(=O)OCC(=O)Nc2cccc(S(=O)(=O)NC3=NCCCCC3)c2)cc1`, for which the Potency was 10.4 µM (active).

In the case of `O=C(NCCO)C(=O)NCC(c1ccc2c(c1)OCO2)N1CCN(c2ccc(F)cc2)CC1` (stereo not given), the Potency entry is “inactive”.

On to `COc1ccc(-c2nn(-c3ccccc3)cc2C(=O)Nc2nc(CC(C)=O)ns2)cc1`, for which the Potency entry was “inactive”.
